Test results as given in the supplement of paper PMC10849652.
The full data set covers some 8,800 targets. This sample favours those with a hit. About 0.5% of all pairs of compound and target were hits.

How the values were obtained:
Experiment in all cases: log2 fold change, soluble protein after heating vs DMSO (PISA); higher = thermal stabilisation; K562 lysate, 10 uM; active = over 0.2 and 3.5 SD of the protein, either way, in both replicates (recomputed)
[1] = compound: C1=CC=C(C=C1)[C@H](COC2=CC3=C(C=C2)NC(=O)N3)NC(=O)C4=CC=CN(C4=O)CC5=CC(=C(C=C5)F)F
Procedure, shortened: (§1)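 Soluble protein was defined as the supernatant remaining after 21,000xg for 90 min, following pooling of heated aliquots and adjustment to 0.5% NP-40 at 4°C. Before that, crude K562 extract at 1 mg/mL protein in PBS pH 7.4 with 1 mM MgCl2 was treated with 10 μM compound for 30 min and heated for 3 min across 48°C-58°C. Quantification used TMTpro 16plex LC-MS/MS with channel sums equalised, and values are log-two fold changes in thermal stability relative to solvent controls from duplicates.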

[2] = compound: CC1=C(SC2=C1C(=N[C@H](C3=NN=C(N32)C)CC(=O)N)C4=CC=C(C=C4)Cl)C
Procedure, shortened: as §1

[3] = compound: CC1=C2C(=CC=C1)N=C(N(C2=O)C3=CC=CC=C3C)CN4C=NC5=C(N=CN=C54)N
Procedure, shortened: as §1

[4] = compound: Cc1sc2c(c1C)C(c1ccc(Cl)cc1)=N[C@@H](CC(=O)OC(C)(C)C)c1nnc(C)n1-2
Procedure, shortened: as §1

[5] = compound: c1ccc([C@@H]2C[C@H]2NC2CCNCC2)cc1
Procedure, shortened: as §1

Measured: log2 fold change

VRK2 (UniProt Q86Y07)
Chain of UniProt Q86Y07 (Q86Y07 whole entry, looked up): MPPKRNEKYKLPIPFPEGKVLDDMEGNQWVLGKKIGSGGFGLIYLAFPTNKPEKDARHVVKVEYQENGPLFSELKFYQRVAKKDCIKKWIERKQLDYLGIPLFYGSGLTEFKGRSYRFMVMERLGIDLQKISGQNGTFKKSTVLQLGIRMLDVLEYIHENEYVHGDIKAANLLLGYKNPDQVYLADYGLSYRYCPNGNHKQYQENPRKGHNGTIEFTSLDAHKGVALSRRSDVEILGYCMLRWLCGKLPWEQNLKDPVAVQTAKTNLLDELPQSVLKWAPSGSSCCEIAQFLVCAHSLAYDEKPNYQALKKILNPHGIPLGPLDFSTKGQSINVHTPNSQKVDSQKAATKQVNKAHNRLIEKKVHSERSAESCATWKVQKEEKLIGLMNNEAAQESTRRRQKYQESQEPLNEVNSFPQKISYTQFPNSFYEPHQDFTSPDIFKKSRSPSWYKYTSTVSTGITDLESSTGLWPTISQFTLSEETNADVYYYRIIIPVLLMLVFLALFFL
inactive: [1] 0.004 | [2] 0 | [3] -0.242 | [4] -0.023 | [5] -0.018

ZMYND8 isoform 19 (UniProt Q9ULU4)
inactive: [1] -0.006 | [2] -0.011 | [3] 0.055 | [4] 0.011 | [5] -0.026

WAC (UniProt Q9BTA9)
Chain of UniProt Q9BTA9 (Q9BTA9 whole entry, looked up): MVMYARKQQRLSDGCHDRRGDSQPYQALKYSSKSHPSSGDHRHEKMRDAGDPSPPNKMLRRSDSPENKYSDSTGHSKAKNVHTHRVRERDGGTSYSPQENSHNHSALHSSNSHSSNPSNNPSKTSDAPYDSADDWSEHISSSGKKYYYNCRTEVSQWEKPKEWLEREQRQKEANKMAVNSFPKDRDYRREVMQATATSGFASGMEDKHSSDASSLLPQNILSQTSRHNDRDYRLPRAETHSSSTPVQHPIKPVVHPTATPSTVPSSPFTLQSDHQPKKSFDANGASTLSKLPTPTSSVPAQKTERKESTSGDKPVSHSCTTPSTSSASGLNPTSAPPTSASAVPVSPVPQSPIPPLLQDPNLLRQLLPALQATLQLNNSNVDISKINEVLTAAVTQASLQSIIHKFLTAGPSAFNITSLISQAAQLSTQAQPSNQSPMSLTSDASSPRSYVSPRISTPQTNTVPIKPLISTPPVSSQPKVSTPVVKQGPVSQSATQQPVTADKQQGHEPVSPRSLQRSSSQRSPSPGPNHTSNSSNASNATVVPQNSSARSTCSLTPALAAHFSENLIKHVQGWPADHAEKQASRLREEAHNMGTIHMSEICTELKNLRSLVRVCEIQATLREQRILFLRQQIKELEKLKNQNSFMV
inactive: [1] -0.03 | [2] 0.056 | [3] -0.013 | [4] 0.041 | [5] 0.037

ZHX1 (UniProt Q9UKY1)
Chain of UniProt Q9UKY1 (Q9UKY1 whole entry, looked up): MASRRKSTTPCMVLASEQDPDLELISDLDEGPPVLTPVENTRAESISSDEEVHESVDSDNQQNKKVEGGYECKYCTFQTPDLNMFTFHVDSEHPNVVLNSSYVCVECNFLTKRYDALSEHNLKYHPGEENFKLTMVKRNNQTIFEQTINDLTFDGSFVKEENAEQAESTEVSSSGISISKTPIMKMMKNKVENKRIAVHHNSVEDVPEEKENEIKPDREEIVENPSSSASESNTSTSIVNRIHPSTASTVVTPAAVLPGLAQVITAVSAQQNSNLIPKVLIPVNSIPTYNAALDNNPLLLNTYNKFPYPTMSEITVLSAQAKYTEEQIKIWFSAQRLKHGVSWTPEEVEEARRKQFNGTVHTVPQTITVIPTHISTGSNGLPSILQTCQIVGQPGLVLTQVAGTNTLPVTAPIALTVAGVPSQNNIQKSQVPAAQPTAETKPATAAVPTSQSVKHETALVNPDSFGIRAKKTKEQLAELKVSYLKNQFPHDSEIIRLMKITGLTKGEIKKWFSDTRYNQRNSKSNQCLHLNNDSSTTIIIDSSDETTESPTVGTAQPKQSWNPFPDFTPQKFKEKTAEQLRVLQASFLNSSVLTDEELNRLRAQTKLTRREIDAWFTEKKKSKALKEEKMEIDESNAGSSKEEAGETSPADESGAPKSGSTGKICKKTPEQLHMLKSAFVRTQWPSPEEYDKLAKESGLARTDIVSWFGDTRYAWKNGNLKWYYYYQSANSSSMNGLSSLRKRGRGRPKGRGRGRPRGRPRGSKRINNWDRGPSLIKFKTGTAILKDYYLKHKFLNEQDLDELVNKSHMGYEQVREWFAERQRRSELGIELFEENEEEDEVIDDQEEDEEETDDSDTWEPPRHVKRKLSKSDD
inactive: [1] 0.016 | [2] 0.036 | [3] 0.022 | [4] -0.224 | [5] -0.22

VCPIP1 (UniProt Q96JH7)
Chain of UniProt Q96JH7 (Q96JH7 whole entry, looked up): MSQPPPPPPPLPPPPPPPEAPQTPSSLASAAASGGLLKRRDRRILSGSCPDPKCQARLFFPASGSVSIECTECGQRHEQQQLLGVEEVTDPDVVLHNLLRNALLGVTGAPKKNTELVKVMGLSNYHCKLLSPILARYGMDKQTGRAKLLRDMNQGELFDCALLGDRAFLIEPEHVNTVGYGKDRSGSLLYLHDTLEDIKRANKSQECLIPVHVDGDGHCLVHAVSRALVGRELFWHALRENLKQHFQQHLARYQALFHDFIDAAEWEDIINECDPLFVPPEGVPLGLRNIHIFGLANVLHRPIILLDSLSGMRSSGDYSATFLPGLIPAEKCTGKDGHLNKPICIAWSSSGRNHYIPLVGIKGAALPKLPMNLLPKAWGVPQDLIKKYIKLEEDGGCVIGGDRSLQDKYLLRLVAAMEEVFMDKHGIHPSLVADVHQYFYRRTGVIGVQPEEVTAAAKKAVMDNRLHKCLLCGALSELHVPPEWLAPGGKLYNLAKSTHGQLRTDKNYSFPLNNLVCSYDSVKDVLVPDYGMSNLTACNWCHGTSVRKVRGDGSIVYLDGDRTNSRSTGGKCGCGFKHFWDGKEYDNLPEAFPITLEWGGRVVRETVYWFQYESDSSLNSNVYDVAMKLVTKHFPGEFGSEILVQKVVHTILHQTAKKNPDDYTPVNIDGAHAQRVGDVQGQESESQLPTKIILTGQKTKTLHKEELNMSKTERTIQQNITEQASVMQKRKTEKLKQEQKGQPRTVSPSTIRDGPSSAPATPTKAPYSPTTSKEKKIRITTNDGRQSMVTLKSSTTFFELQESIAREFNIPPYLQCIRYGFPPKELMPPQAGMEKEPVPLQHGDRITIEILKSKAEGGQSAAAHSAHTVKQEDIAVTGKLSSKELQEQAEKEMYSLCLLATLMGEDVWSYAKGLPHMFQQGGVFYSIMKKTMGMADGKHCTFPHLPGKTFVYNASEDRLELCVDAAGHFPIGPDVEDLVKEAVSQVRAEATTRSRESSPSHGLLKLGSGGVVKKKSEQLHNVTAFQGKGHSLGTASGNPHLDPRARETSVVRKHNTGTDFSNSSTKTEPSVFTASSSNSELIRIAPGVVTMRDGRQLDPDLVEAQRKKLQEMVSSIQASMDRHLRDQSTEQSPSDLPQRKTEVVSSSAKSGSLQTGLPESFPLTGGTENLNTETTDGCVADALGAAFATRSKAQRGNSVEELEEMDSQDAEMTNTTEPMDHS
inactive: [1] -0.025 | [2] -0.008 | [3] 0.002 | [4] -0.052 | [5] -0.002

WDR41 (UniProt Q9HAD4)
inactive: [1] 0.043 | [2] 0.013 | [3] 0.02 | [4] -0.047 | [5] -0.012

ZNF609 (UniProt O15014)
Chain of UniProt O15014 (O15014 whole entry, looked up): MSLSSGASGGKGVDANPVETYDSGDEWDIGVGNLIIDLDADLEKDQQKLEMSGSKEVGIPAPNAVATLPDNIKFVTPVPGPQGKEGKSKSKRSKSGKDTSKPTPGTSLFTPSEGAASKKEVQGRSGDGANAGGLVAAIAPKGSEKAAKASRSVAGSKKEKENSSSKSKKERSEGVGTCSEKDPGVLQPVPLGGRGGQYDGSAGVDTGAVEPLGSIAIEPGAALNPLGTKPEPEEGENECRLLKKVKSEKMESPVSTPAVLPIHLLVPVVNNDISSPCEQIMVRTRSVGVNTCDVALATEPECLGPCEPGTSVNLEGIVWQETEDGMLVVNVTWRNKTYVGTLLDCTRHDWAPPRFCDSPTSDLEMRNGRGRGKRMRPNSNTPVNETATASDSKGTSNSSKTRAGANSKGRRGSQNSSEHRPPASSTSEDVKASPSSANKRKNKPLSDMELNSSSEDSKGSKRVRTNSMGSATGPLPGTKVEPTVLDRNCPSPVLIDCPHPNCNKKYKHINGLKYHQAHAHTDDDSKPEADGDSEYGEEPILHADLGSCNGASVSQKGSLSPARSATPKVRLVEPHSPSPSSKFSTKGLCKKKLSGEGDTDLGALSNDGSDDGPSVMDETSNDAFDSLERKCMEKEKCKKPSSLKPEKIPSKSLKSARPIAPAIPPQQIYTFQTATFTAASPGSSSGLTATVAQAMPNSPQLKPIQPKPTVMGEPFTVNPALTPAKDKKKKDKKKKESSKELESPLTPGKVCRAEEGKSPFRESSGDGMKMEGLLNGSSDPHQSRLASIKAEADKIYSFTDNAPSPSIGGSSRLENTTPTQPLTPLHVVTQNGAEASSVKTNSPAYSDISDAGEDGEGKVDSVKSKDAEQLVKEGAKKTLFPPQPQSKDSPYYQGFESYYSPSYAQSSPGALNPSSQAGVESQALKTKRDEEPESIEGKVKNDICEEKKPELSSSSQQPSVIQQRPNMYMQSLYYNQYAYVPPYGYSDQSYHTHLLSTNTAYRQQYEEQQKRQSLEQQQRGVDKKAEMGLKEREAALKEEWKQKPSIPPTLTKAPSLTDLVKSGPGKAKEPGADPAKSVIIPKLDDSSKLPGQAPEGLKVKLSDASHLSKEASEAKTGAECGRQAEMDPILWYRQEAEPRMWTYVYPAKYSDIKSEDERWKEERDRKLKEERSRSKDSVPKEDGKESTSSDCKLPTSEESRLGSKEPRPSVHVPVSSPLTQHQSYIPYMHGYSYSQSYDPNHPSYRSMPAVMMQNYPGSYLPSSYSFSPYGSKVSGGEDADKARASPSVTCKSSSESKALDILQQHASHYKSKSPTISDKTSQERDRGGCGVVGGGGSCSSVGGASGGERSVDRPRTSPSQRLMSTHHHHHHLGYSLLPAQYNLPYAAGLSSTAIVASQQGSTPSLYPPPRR
inactive: [1] 0.009 | [2] 0.008 | [3] 0.078 | [4] -0.047 | [5] -0.082
